IL-1B inflam inh: inflammasome signaling inhibition, IL-1 beta readout; THP-1 LPS/ATP IL-1B secretion, AlphaLISA, 16 h; hits give low values; activity change, % at 57.5 µM; 360,000 compounds, 4.7% hits; in the data active = activity change below about -50%; inconclusive = mostly about -30% to -49%; note: % is set by controls: 0 for no effect and ±100 for the full control effect
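THP-1 cells pretreated 1 hr with compounds (up to 57.5 uM final), then stimulated with LPS (250 ng/mL final) plus ATP (1.25 mM final); secreted IL-1B measured by AlphaLISA after 16 hr, decreased signal indicating inhibition.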
D3 antag: D3 dopamine receptor (human) antagonism; max response, negative = inhibition, %; 360,000 compounds, 2.5% hits; D3R cells, DiscoveRx beta-arrestin luminescence, antagonist mode; hits give low values; P35462; in the data active = max response below about -50%; inconclusive = no clear call, values can overlap the other calls; note: % is set by controls: 0 for no effect and ±100 for the full control effect
Target sequence (P35462 whole entry, looked up): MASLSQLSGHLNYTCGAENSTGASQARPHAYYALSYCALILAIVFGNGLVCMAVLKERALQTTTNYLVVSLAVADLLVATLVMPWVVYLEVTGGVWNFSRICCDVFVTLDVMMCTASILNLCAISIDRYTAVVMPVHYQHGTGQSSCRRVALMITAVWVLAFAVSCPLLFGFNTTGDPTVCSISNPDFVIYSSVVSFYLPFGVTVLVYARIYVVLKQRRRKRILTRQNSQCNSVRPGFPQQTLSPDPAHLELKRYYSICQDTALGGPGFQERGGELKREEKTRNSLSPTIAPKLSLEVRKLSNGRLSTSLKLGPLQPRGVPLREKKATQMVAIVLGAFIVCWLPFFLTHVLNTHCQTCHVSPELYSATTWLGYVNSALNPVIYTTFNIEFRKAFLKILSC
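Cells expressing the human receptor were seeded at 1500 cells/well, incubated overnight at 37 degrees C in 5% CO2, then exposed to library compounds with dopamine controls for 90 minutes at 37 degrees C before luminescent detection.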
S2 tox: viability counter-screen for ATXN expression inhibitors | S2 cells (HEK-293 line with an ATXN2-luciferase reporter) viability, CellTiter-Fluor protease fluorescence, 24 h | Potency, µM (highest dose often 56.7 µM), usual class: cytotoxic | 400,000 compounds, 0.49% hits | AID 651635; note: potency is the fitted concentration of half-maximal effect; nearly all actives have a fitted effect of over 40% in size
Integrin act MD: activators of alpha7 integrin expression for muscular dystrophy; Potency, µM (highest dose often 38.3 µM), without a hit: at the top dose activation, actives largely listed as activators; alpha7betagal myoblasts, beta-gal FDG fluorescence, 48 h; 350,000 compounds, 0.064% hits;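 note: potency is the fitted concentration of half-maximal effect; 100% = response of the positive control SU9516; nearly all actives have a fitted effect of over 60% in size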
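Alpha7betagal+/- myoblasts (passage 13) were plated 16-24 hr, then exposed to compounds (1:260 dilution of DMSO stock) for 48 hours at 37C. After MPER lysis, β-galactosidase reporter activity was read as FDG fluorescence (ex 480/em 540) after 30 minutes.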
D3 ag: D3 dopamine receptor (human) agonism; D3R DiscoveRx beta-arrestin cells, luminescence, 90 min; P35462; 410,000 compounds, 0.58% hits; AID 652048; max activation, %; in the data active = max activation above about 30%; note: 0% is about no effect
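Agonist-mode cell screen: cells plated at 1500/well and incubated overnight at 37 °C, then exposed to library compounds for 90 min at 37 °C. Detection reagent was added for 30–60 min at room temperature, and luminescence was read.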
ATXN2 expr inh: reduces ATXN2 reporter expression in HEK-293 cells | HEK-293 ATXN2-luciferase reporter, luminescence, 24 h | Potency, µM (top dose mostly 57 µM), without a hit: top-dose activity change, negative = inhibition, hits mostly inhibitors | 360,000 compounds, 0.72% hits | AID 1745845; note: potency is the fitted concentration of half-maximal effect; % is set by controls: 0 for no effect and ±100 for the full control effect; nearly all actives have a fitted effect of over 55% in size
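ATXN2-luciferase reporter cells (luciferase flanked by upstream and downstream ATXN2 gene portions) were treated 24 h at 37 °C with compounds at up to 57 uM. SteadyGlo luminescence gave expression; GF-AFC fluorescence gave viability.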
An asterisk follows results filed as active; i = inactive; u = inconclusive; x = not tested or not shown; ! = repeats disagree; [ ] = remark or other dose. Shown are actives, neighbours in structure and some others; about 7% of the full set was active somewhere. Unless noted, calls come from the whole dose curve; as a rule, active = well fitted curve in the direction sought with a large enough effect; inconclusive = small, poorly fitted or top-dose-only effect, or another doubt; inactive = no such curve, though single readings can be large; an effect the other way counts as inactive or inconclusive.

SMILES	IL-1B inflam inh	D3 antag	S2 tox	Integrin act MD	D3 ag	ATXN2 expr inh
CCOC(=O)c1ccc(NC(=O)CNNC(=O)COc2ccccc2C)cc1	-22	-4	i	8%	-1	7%
CCOc1ccc(C(=O)N/N=C(\c2ccccc2)c2ccccn2)cc1	-100*	-9	u	-12%	-8	7.9µM*
O=C(N1CCN(c2ccccc2)CC1)C12CC3CC(CC(C3)C1)C2	6	0	i	24%	26	-11%
Cc1ccc(NS(=O)(=O)c2cc(C(=O)N3CCOCC3)ccc2C)cc1	6	11	i	1%	6	-2%
CCOc1ccc(C(=O)N2CCC(c3noc(-c4ccc(S(=O)(=O)N5CCCC5)cc4)n3)CC2)cc1	x	x	x	x	-5	x
CCc1cc(OCCN(C)C)ccc1Cl	17	-16	i	6%	-8	-29%
CC1(C)CC(=O)C2=C(C1)N(c1ccccc1)C(N)=C(C#N)C2c1cccnc1 (stereo not given)	17	-20	u	-3%	-9	-12%
Fc1cccc(/C=N/Nc2nc3ccccc3[nH]2)c1	-91*	22	i	-14%	9	23%
CCOC(=O)c1c(NC(=O)c2cc3nc(-c4ccc(OC)cc4)cc(C(F)(F)F)n3n2)sc2c1CCC(C)C2 (stereo not given)	x	x	x	x	-13	x
Cc1ccc2nc(C)cc(N/N=C/c3cccc(O)c3)c2c1	-16	2	i	-8%	0	1%
O=C(Cn1c(-c2cccs2)cc2ccccc21)NCc1ccccc1Br	x	x	i	x	8	-24%
CCOC(=O)Cn1cc(/C=N/NC(=O)CC#N)c2ccccc21	-55*	-26	i	4%	4	-9%
O=C(Nc1ccc(S(=O)(=O)N2CCCCC2)cc1)c1ccc(CN2CCc3ccccc3C2)cc1	-3	-22	i	-37%	-14	-35%
CCN1C(=O)/C(=C\c2cccc(OC(=O)c3ccco3)c2)SC1=S	3	-2	i	4%	-2	-11%
CNc1ncnc2c1ncn2[C@H]1CN(CCOC)C[C@@H](CO)O1	31	-56*	i	x	5	18%
Cc1onc(-c2c(F)cccc2Cl)c1C(=O)NCc1ccccn1	7	15	i	-2%	-4	-1%
CN(Cc1cccc(F)c1)C(=O)CN1C(=O)NC2(CCc3ccccc32)C1=O (stereo not given)	-8	-14	i	u	-1	x
Cc1ccc(Nc2nc(NCCO)c3ccccc3n2)cc1C	-99*	5	i	-66%	10	-20%
COc1ccc(S(=O)(=O)N2CCCCCC2)cc1C(=O)N(C)CC(=O)Nc1ccc(Cl)c(Cl)c1	-59*	-7	i	-52%	-6	u
Cn1c(CCNC(=O)c2ccccc2)nc2ccccc21	-8	-11	i	32%	-19	25%
CCCS(=O)(=O)c1nc(S(=O)(=O)c2ccc(C)cc2)c(N2CCN(CC)CC2)s1	u	-109*	i	0%	-19	8%
COc1cc(/C=C/C(=O)Nc2cc(C(F)(F)F)ccc2Cl)cc(OC)c1OC	-57*	7	u	-25%	7	u
COc1cccc(C(=O)N/N=C/C(Br)=C/c2ccccc2)c1	-75*	3	u	-52%	-4	-1%
COc1ccc2c(c1)O[C@H](c1ccc3c(c1)OCO3)[C@@H](O)C2=O	-6	-15	i	-11%	4	17%
COc1ccc(OC)c(Nc2c3c(nc4ccccc24)CCC3)c1	-75*	-11	u	3%	-11	0%
SMILES	IL-1B inflam inh	D3 antag	S2 tox	Integrin act MD	D3 ag	ATXN2 expr inh
CCC(=O)Nc1ccc(NC(=O)CSc2nnc(-c3ccco3)n2C)cc1	25	-3	i	-27%	2	-4%
Cc1ccc(/C([O-])=C(/C(=S)NCc2ccc3c(c2)OCO3)[n+]2ccc(N(C)C)cc2)c(C)c1	-68*	-20	i	1%	-5	-12%
CCN(CC)CCn1c(=N)n(CC(=O)c2ccc(Br)s2)c2ccccc21	x	-73*	x	-68%	-24	u
CC(=O)N(C)C1(c2ccccc2)CCN(CCC[C@]2(c3ccc(Cl)c(Cl)c3)CCCN(C(=O)c3ccccc3)C2)CC1	x	x	x	x	x	22µM*
COC(=O)c1ccc(C2N=C(c3cccs3)CC(c3ccccc3O)N2)cc1 (stereo not given)	-91*	-21	i	-12%	2	-7%
C=C1CCC2C(C)(C)[C@H](O)CC[C@@]2(C)[C@@H]1COc1cc(=O)oc2ccccc12 (stereo not given in full)	-13	32	u	10%	19	u
CSC1=NCCN1C(=O)c1ccc2ccccc2c1	-9	1	i	17%	-9	x
O=C(/C=C/c1ccccc1)Nc1cccc(S(=O)(=O)Nc2ccccc2F)c1	-54*	0	i	19%	2	1%
Cc1onc(-c2c(Cl)cccc2Cl)c1C(=O)N1C=CC(C(F)(F)F)=NCC1	19	-17	i	-2%[7.66 µM]	2	1%
COc1ccccc1-c1noc(CCC(=O)Nc2ccc(C)cc2C)n1	x	x	i	x	2	3%
CS(=O)(=O)c1ccc(NS(=O)(=O)c2ccc3ccccc3c2)cc1	33	-8	i	-2%	8	-13%
COC(=O)[C@@]12C[C@@H](CC(=O)NCCC(C)C)C(=O)N(Cc3ccco3)C1=CCC(C)(C)C2	-18	5	x	x	6	x
CCc1nc2c(OCCn3cccc3)cccn2c1N(C=O)Cc1ccc(OC)cc1	-22	-11	i	x	-6	5%

Source: PubChem BioAssay (National Center for Advancing Translational Sciences (NCATS))
